PNC assembly inh = High Content Assay for Compounds that inhibit the Assembly of the Perinucleolar Compartment | PC3M PTB-GFP, PNC prevalence imaging, 16 h; hits give low values | 140,000 tested, 3.1% active | AID 2417, 2010 | activity change (PNC), negative = inhibition, % at 10 µM;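 active = readout at or below -70, meaning at least 70% loss of cells showing the perinucleolar compartment, a nuclear body marking cancer cells; inconclusive = readout between -30 and a set limit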
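PC3M cells stably expressing PTB-GFP, 750–1000 cells/well, treated 16 h at 37 °C with compound (23 nl of library stock), in duplicate. After paraformaldehyde fixation and Hoechst stain, imaged at 20x; PNC prevalence scored by image analysis.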
LMNA splice mod = qHTS Assay for Modulators of Lamin A Splicing; HeLa LMNA splicing GFP/RFP minigene ratio, 48 h; Potency, µM (top dose mostly 46.1 µM), hits mostly inhibitors; 200,000 tested, 0.01% active; active = well fitted inhibition curve with a large enough effect in the signal ratio, with a control signal flat, not every such curve was filed as active; inconclusive = small, poorly fitted or top-dose-only effect, or effect the other way, or a change in a side signal; the % refers to the signal ratio
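S3 HeLa stable clones carrying a lamin A-EGFP splicing minigene plus DsRed2 were seeded at 600 cells/well in Opti-MEM with 2% FBS, pin-dosed and incubated 48 h at 37°C. Acumen cytometry (488 nm) gave the GFP/RFP total-intensity ratio.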
12-hLO inh = qHTS Assay for Inhibitors of 12-hLO (12-human lipoxygenase); Polyunsaturated fatty acid lipoxygenase ALOX12 (Homo sapiens), P18054; purified 12-hLO, xylenol orange hydroperoxide absorbance; Potency, µM (highest dose often 57.1 µM), most hits filed as inhibitors; 150,000 tested, 0.12% active; AID 1452, 2008; active = well fitted inhibition curve with a large enough effect; inconclusive = small, poorly fitted or top-dose-only effect; note: nearly all actives have a fitted effect of over 55% in size
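150 nM 12hLO, 25 mM Hepes pH 7.0 + 0.01% Triton X-100; cpd preinc 15 min RT; 40 uM arachidonic acid, 30 min RT; Fe-XO 30 min; A573/A405 ratio as read-out.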
ALDH1A1 inh = qHTS Assay for Inhibitors of Aldehyde Dehydrogenase 1 (ALDH1A1); Potency, µM (top dose mostly 75.3 µM), most hits filed as inhibitors; AID 1030, 2008; 220,000 tested, 7.3% active; Purified ALDH1A1, NADH fluorescence, propionaldehyde substrate
HPGD inh = qHTS Assay for Inhibitors of HPGD (15-Hydroxyprostaglandin Dehydrogenase). 15-hydroxyprostaglandin dehydrogenase [NAD(+)] (Homo sapiens), P15428. Potency, µM, hits mostly inhibitors. 150,000 tested, 4.3% active. purified HPGD, NADH fluorescence kinetic, PGE2 substrate
Target sequence (P15428 whole entry, looked up): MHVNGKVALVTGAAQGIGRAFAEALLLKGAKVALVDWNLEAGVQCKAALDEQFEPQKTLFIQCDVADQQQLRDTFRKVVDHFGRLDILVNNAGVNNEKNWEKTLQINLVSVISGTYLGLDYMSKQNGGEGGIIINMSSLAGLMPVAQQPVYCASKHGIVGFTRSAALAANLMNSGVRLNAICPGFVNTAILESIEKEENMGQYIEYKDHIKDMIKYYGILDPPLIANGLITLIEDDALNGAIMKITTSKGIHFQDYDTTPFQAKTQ
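20 nM HPGD preincubated 15 min at room temperature with compound in 50 mM Tris-HCl pH 8, 0.01% Tween 20. Started with 1 mM NAD+ and 30 uM prostaglandin E2; NADH fluorescence (360/450 nm) read 5 times over 30-s intervals, last minus first.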
Numbers stand for hits; . = inactive; ? = inconclusive; / = not tested or not shown; [ ] = dose if it differs, or a comment. This is a sample that favours compounds with a hit; in the whole collection about 10% have one here. Unless noted, calls come from the whole dose curve; as a rule, active = well fitted inhibition curve with a large enough effect (not every such curve was filed as active); inconclusive = small, poorly fitted or top-dose-only effect, or another doubt; inactive = no such curve, though single readings can be large or run the other way.

SMILES | PNC assembly inh | LMNA splice mod | 12-hLO inh | ALDH1A1 inh | HPGD inh
CCCc1[nH]n(-c2nc3ccccc3s2)c(=O)c1C=NCCCN(CC)CC | / | . | / | . | /
Cc1nc2ccccc2c(=O)n1NC(=O)Nc1ccccc1 | . | . | . | . | .
O=C(CCN1CCCCC1)c1ccc2c(c1)OCO2 | . | . | . | ? | ?
O=C(CCCOc1ccccc1)Nc1nncs1 | . | . | . | . | .
COC(=O)C[C@H]1c2ccccc2C2=C(C[C@@H](C)[C@H]3C(=O)N(c4ccccc4)C(=O)[C@@H]23)N1C(=O)OC | / | .[9.22 µM] | .[11.4 µM] | ? | .
O=C(NCc1ccco1)c1sc2cc(Cl)ccc2c1Cl | . | . | . | 20µM | 15.8µM
O=[N+]([O-])c1ccc(Sc2cccc[n+]2[O-])c2nonc12 | / | / | / | 2.24µM | /
NCCNS(=O)(=O)c1cccc2c(Cl)cccc12 | / | . | .[0.00818 µM] | . | .
O=C(CSc1nc(=O)[nH]c2c1CCCC2)Nc1ccc(Cl)c(Cl)c1 | / | . | / | / | /
Cc1cccc(-c2c3c(=O)n(C)c(=O)n(C)c3cn2CC2CCCO2)c1 (stereo unspecified) | . | . | . | 20µM | .
O=C(CNC(=O)c1ccc(Oc2ccccc2)cc1)OCc1ccc(Br)cc1 | . | . | . | . | .
COCCCN1C(=O)C(O)=C(C(=O)c2ccco2)C1c1ccccc1 (stereo unspecified) | ? | . | . | 28.2µM | .
O=C(COc1ccc(Cl)cc1)NCC(c1cccs1)S(=O)(=O)c1ccc(F)cc1 (stereo unspecified) | / | . | / | / | /
CCOC(=O)N1CCC(NC(=O)c2cnn3c2NC(c2ccco2)CC3C(F)(F)F)CC1 (stereo unspecified) | . | ? | . | ? | .
CCOC(=O)c1cc(-c2nnc(SCC(=O)Nc3ccc(F)cc3)o2)c(C)nc1C | . | . | . | 10µM | 14µM
CC(C)(C)c1csc(NC(=O)c2ccc3nccnc3c2)n1 | . | . | . | ? | 10µM
O=C(O)C/C(=C\c1ccco1)C(=O)O | / | / | .[11.4 µM] | .[13.5 µM] | .
O=S(=O)(/C=C/c1ccccc1)N1CCN(c2nc(-c3ccccc3)nc3ccccc23)CC1 | / | ? | / | . | /
COc1ccc(C(C[N+](=O)[O-])c2c(-c3ccccc3)cc3ccccn23)cc1OC (stereo unspecified) | . | . | . | . | .
Cc1ccc(-n2c([S-])c(C(=O)NC(C)c3ccccc3)[n+]3ccccc23)cc1 (stereo unspecified) | / | .[9.22 µM] | / | 3.2µM | /
CC(NC(=O)c1sc2cc([N+](=O)[O-])ccc2c1Cl)C(C)(C)C (stereo unspecified) | . | . | . | 0.56µM | /
O=C(Nc1ccon1)c1ccc(Cl)s1 | ? | ? | . | . | 18µM
C=C[C@@]1(C)CC(=O)[C@@]2(O)[C@@]3(C)[C@@H](O)CCC(C)(C)[C@@H]3[C@H](O)[C@H](OC(C)=O)[C@@]2(C)O1 | / | / | . | . | .
CCNC(=O)c1ccc(C2SCC(=O)N2CCc2ccccc2)cc1 (stereo unspecified) | . | ? | . | . | 22µM
CCOC(=O)c1c(C)oc2nc(C)nc(NCCCN3CCN(c4cccc(C)c4)C(C)C3)c12 (stereo unspecified) | / | . | / | / | /
Cc1nn(Cc2cccc(C(=O)Nc3ccn(Cc4ccccc4F)n3)c2)c(C)c1[N+](=O)[O-] | . | . | . | . | .
CCOC(=O)CC(=O)CSc1ncnc2c1oc1ccccc12 | . | . | . | . | 14µM
O=C(Nc1cccnc1)c1cccs1 | -100 | ? | . | . | .
COc1ccc2c(c1)O[C@@H](c1ccc3c(c1)OCO3)[C@H](OC(=O)Nc1ccc(C)c(Br)c1)C2=O | / | / | / | . | .
CCOC(=O)c1cccc(NC(=O)CSc2nnc(-c3ccoc3C)n2CCOC)c1 | ? | . | . | 20µM | .

Screening data (PubChem)
